The source of these data is PubChem BioAssay.

Molecules are shown by their SMILES. Values without a mark were called inactive. The source made the active and inactive calls.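 How the source made its calls, unless noted: active means compound that reduces growth-factor-driven endothelial tube area in a mixed cell culture, no cutoff stated; inactive means the rest.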

The first assay is described as follows: inhibition of endothelial tube formation, primary screen, imaging, VEGF stimulated, CD31 staining, tube area, NPC library (AID 1117340). The settings on record: VEGF-stimulated ADSC/ECFC co-culture, at 10 µM, active compounds read high.
On to `C[C@]12CCC(=O)C=C1CC[C@@H]1[C@@H]2[C@@H](O)C[C@@]2(C)[C@H]1CC[C@]2(O)C(=O)COP(=O)(O)O`, for which the tube area decrease was -8.4%.
On the same count and under the same terms, as for `CCCc1ncc(C[n+]2ccccc2C)c(N)n1`, the figure is 6.7%.
As to `COc1cc(NS(=O)(=O)c2ccc(N)cc2)nc(OC)n1`, the tube area decrease is 0.8%.
Same read-out and setting: the value for `Cc1cc(NC(=O)C2=C(O)c3ccccc3S(=O)(=O)N2C)no1` was 14.8%; that for `O=C(O)[C@@H](O)[C@H](O)[C@H](O)[C@@H](O)C(=O)O` was 23.5%; that for `CN1CCOC(c2ccccc2)c2ccccc2C1` (stereo unspecified) was 0.9%.
The same measure, in the same setting: as for `Cc1cccc(N(C)C(=S)Oc2ccc3ccccc3c2)c1`, the figure is -39%; as for `O=C1c2ccccc2C(=O)C1c1ccccc1`, -11%.
Same read-out and setting: as for `Cc1onc(-c2ccccc2Cl)c1C(=O)N[C@@H]1C(=O)N2[C@@H]1SC(C)(C)[C@@H]2C(=O)O`, the figure is 12.2%; as for `CO[C@]12C[C@@H](COC(=O)c3cncc(Br)c3)CN(C)[C@@H]1Cc1cn(C)c3cccc2c13`, 0.8%; as for `Cc1ccccc1OCC(O)CO` (stereo unspecified), -4.1%.
Regarding `Cc1ccc(C(C)C)cc2c(C)ccc1-2`, the tube area decrease was 15.5%.
Still for that read-out and setting: the value for `O=C1C(=O)c2ccccc2C(O)=C1C1CCC(c2ccc(Cl)cc2)CC1` (stereo unspecified) was 69.9% (active).
On the same count and under the same terms, as for `Cc1ccc2c(Cl)cc(Cl)c(O)c2n1`, the figure is 9.4%; as for `NC(N)=NS(=O)(=O)c1ccc(N)cc1`, -2.9%; as for `CCOc1ccc(NC(C)=O)cc1`, -16.7%.
Still for that read-out and setting: as for `Cn1c(=O)c2c(ncn2CC(O)CO)n(C)c1=O` (stereo unspecified), the figure is -11.6%; as for `Cc1cc(=O)n(-c2ccccc2)n1C`, -3.4%.
Consider `O=C(O)c1ccccc1Nc1cccc(C(F)(F)F)c1`, for which the tube area decrease is 47.5% (active).
Still for that read-out and setting: as for `CC1=NN(c2ccccc2)C(=O)C1`, the figure is 6.7%; as for `Cc1c(C(=O)O)c(O)cc2c1C(=O)c1c(O)c([C@@H]3O[C@H](CO)[C@@H](O)[C@H](O)[C@H]3O)c(O)c(O)c1C2=O`, 24.4%.
On the same count and under the same terms, as for `CC(C)(Sc1cc(C(C)(C)C)c(O)c(C(C)(C)C)c1)Sc1cc(C(C)(C)C)c(O)c(C(C)(C)C)c1`, the figure is -25%.
As to `CN1C(C(=O)Nc2ccccn2)=C(O)c2sccc2S1(=O)=O`, the tube area decrease was 2.6%.
Take `CCCCC(=O)O[C@]1(C(=O)CO)[C@@H](C)C[C@H]2[C@@H]3CCC4=CC(=O)C=C[C@]4(C)[C@@]3(F)[C@@H](O)C[C@@]21C`: the tube area decrease is 2.4%.
`COc1ccccc1OCC(O)CO` (stereo unspecified): the tube area decrease was -23.8%.
Same read-out and setting: as for `CCCCOc1cc(C(=O)NCCN(CC)CC)c2ccccc2n1`, the figure is 3.5%; as for `CC1(C)O[C@H]2CC(=O)OC[C@]23[C@H]2CC[C@@]4(C)[C@H](c5ccoc5)OC(=O)[C@H]5O[C@]54[C@]2(C)C(=O)C[C@@H]13`, 16.3%; as for `CC1=CC(=O)c2ccccc2C1=O`, 26.3%.
Same read-out and setting: the value for `COc1ccc2c(c1)c(CC(=O)OCC(=O)O)c(C)n2C(=O)c1ccc(Cl)cc1` was -5.2%.
With `CC/C(=C(/CC)c1ccc(O)cc1)c1ccc(O)cc1`, the tube area decrease was 20.8%.
Consider `COc1cc(C(=O)NCc2ccc(OCCN(C)C)cc2)cc(OC)c1OC`, for which the tube area decrease was 16.6%.
On the same count and under the same terms, the value for `O=C1c2ccccc2C(=O)c2c1ccc(O)c2O` was -9.9%; that for `CCN(CC)CCOC(=O)C(c1ccccc1)c1ccccc1` was 17.8%; that for `CC1=C(C(=O)O)N2C(=O)[C@@H](NC(=O)[C@H](N)C3=CCC=CC3)[C@H]2SC1` was 0.9%.
For the molecule `NC(=O)NC1NC(=O)NC1=O` (stereo unspecified), the tube area decrease is 1.2%.
On the same count and under the same terms, the value for `CC(C)NC[C@@H](O)COc1cccc2ccccc12` was 5.1%.
Turning to `N=C(N)N`, the tube area decrease was 12.8%.
Same read-out and setting: as for `CCOC(=O)[C@H](CCc1ccccc1)N[C@@H](C)C(=O)N1CCC[C@H]1C(=O)O`, the figure is -1.3%.

The nature of the next assay: glucagon-like peptide 1 release enhancers, primary assay, NCI-H716 cell line, NPC library (AID 1117341;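 active means compound raises GLP1 secretion from the human gut endocrine cells, with no numeric limit stated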; further: reference of the scale not given here). The settings on record: NCI-H716 cells, at 10 µM, active compounds read high.
`C[C@]12CCC(=O)C=C1CC[C@@H]1[C@@H]2[C@@H](O)C[C@@]2(C)[C@H]1CC[C@]2(O)C(=O)COP(=O)(O)O`: the GLP1 secretion stimulation is -1%.
On the same count and under the same terms, the value for `CCCc1ncc(C[n+]2ccccc2C)c(N)n1` was 0.7%; that for `COc1cc(NS(=O)(=O)c2ccc(N)cc2)nc(OC)n1` was 1.9%.
On the same count and under the same terms, the value for `Cc1cc(NC(=O)C2=C(O)c3ccccc3S(=O)(=O)N2C)no1` was -2.4%; that for `O=C(O)[C@@H](O)[C@H](O)[C@H](O)[C@@H](O)C(=O)O` was -1.9%; that for `CN1CCOC(c2ccccc2)c2ccccc2C1` (stereo unspecified) was 4%.
Still for that read-out and setting: as for `Cc1cccc(N(C)C(=S)Oc2ccc3ccccc3c2)c1`, the figure is -2.7%; as for `O=C1c2ccccc2C(=O)C1c1ccccc1`, 2.1%.
For `Cc1onc(-c2ccccc2Cl)c1C(=O)N[C@@H]1C(=O)N2[C@@H]1SC(C)(C)[C@@H]2C(=O)O`, the GLP1 secretion stimulation is -1%.
Still for that read-out and setting: the value for `CO[C@]12C[C@@H](COC(=O)c3cncc(Br)c3)CN(C)[C@@H]1Cc1cn(C)c3cccc2c13` was 7.1%; that for `Cc1ccccc1OCC(O)CO` (stereo unspecified) was -0.8%; that for `Cc1ccc(C(C)C)cc2c(C)ccc1-2` was -6.3%.
Same read-out and setting: the value for `O=C1C(=O)c2ccccc2C(O)=C1C1CCC(c2ccc(Cl)cc2)CC1` (stereo unspecified) was 1.4%.
For `Cc1ccc2c(Cl)cc(Cl)c(O)c2n1`, the GLP1 secretion stimulation is 2%.
Same read-out and setting: as for `NC(N)=NS(=O)(=O)c1ccc(N)cc1`, the figure is 0.9%.
Still for that read-out and setting: as for `CCOc1ccc(NC(C)=O)cc1`, the figure is 4.4%; as for `Cn1c(=O)c2c(ncn2CC(O)CO)n(C)c1=O` (stereo unspecified), -0.3%; as for `Cc1cc(=O)n(-c2ccccc2)n1C`, 0.4%.
On the same count and under the same terms, the value for `O=C(O)c1ccccc1Nc1cccc(C(F)(F)F)c1` was 9.5%; that for `CC1=NN(c2ccccc2)C(=O)C1` was 3.5%; that for `Cc1c(C(=O)O)c(O)cc2c1C(=O)c1c(O)c([C@@H]3O[C@H](CO)[C@@H](O)[C@H](O)[C@H]3O)c(O)c(O)c1C2=O` was -1.7%.
As to `CC(C)(Sc1cc(C(C)(C)C)c(O)c(C(C)(C)C)c1)Sc1cc(C(C)(C)C)c(O)c(C(C)(C)C)c1`, the GLP1 secretion stimulation is 0.8%.
Regarding `CN1C(C(=O)Nc2ccccn2)=C(O)c2sccc2S1(=O)=O`, the GLP1 secretion stimulation was 0.4%.
Still for that read-out and setting: the value for `CCCCC(=O)O[C@]1(C(=O)CO)[C@@H](C)C[C@H]2[C@@H]3CCC4=CC(=O)C=C[C@]4(C)[C@@]3(F)[C@@H](O)C[C@@]21C` was 8.1%.
Consider `COc1ccccc1OCC(O)CO` (stereo unspecified), for which the GLP1 secretion stimulation was 1.3%.
Same read-out and setting: as for `CCCCOc1cc(C(=O)NCCN(CC)CC)c2ccccc2n1`, the figure is 7.7%; as for `CC1(C)O[C@H]2CC(=O)OC[C@]23[C@H]2CC[C@@]4(C)[C@H](c5ccoc5)OC(=O)[C@H]5O[C@]54[C@]2(C)C(=O)C[C@@H]13`, 2%.
On the same count and under the same terms, the value for `CC1=CC(=O)c2ccccc2C1=O` was -6%; that for `COc1ccc2c(c1)c(CC(=O)OCC(=O)O)c(C)n2C(=O)c1ccc(Cl)cc1` was -2.5%; that for `CC/C(=C(/CC)c1ccc(O)cc1)c1ccc(O)cc1` was 16.6%.
Still for that read-out and setting: the value for `COc1cc(C(=O)NCc2ccc(OCCN(C)C)cc2)cc(OC)c1OC` was -2.4%; that for `O=C1c2ccccc2C(=O)c2c1ccc(O)c2O` was -3.8%.
Turning to `CCN(CC)CCOC(=O)C(c1ccccc1)c1ccccc1`, the GLP1 secretion stimulation was 0.6%.
Consider `CC1=C(C(=O)O)N2C(=O)[C@@H](NC(=O)[C@H](N)C3=CCC=CC3)[C@H]2SC1`, for which the GLP1 secretion stimulation is 1.6%.
For `NC(=O)NC1NC(=O)NC1=O` (stereo unspecified), the GLP1 secretion stimulation is -1.2%.
Still for that read-out and setting: as for `CC(C)NC[C@@H](O)COc1cccc2ccccc12`, the figure is 3.3%; as for `N=C(N)N`, -1.2%.
On the same count and under the same terms, as for `CCOC(=O)[C@H](CCc1ccccc1)N[C@@H](C)C(=O)N1CCC[C@H]1C(=O)O`, the figure is 19.8%.
